SMILES strings stand for the structures. In all, about 52,000 compounds went through this assay and about 4,300 (8.3%) were called active. No stated cut-off is given here; in the data, active means survival mostly below about 52% (no sharp cut-off); inactive means mostly above about 56%. For the sample, actives were picked, then their nearest neighbours and some compounds at random.

This assay has as its system DeltatarO mutant. Put plainly: growth inhibition of S. aureus wild type versus tarO mutant, primary screen, teichoic acid synthesis inhibitors, RN4220, OD600 (AID 463173). As to conditions: OD600, 18 h, stronger effect = lower value, screened at 18.75 µg/mL (by protocol).
For `COc1ccc(NC(=O)CSc2nc3ccccc3nc2N2CCOCC2)c(OC)c1`, the survival was 76% (inactive).

With `CCN(CC)S(=O)(=O)c1ccc2c(c1)c(=O)c(C(=O)NCc1ccccc1OC)cn2C`, the survival is 71% (inactive).

Turning to `Nc1ccc2nc(-c3ccc(O)cc3)sc2c1`, the survival was 120% (inactive).

In the case of `Cc1ccc(CNCc2cccn2-c2nnc(N3CCCC3)s2)cc1`, the survival was 86% (inactive).

Consider `COc1ccc(-n2nc(C)c3c(C(F)(F)F)cc(-c4cccnc4)nc32)cc1`, for which the survival is 56% (inactive).

As for `O=C(CCS(=O)(=O)c1ccc(Br)s1)Nc1c(F)cccc1F`, the survival is 128% (inactive).

Take `CCOc1cc(-c2nc(-c3ccc(-c4ccc(C)cc4)nc3OC)no2)cc(OCC)c1OCC`: the survival is 69% (active).

On to `CCCNC(=O)CSc1nc2nc(C)c(Cc3ccccc3Cl)c(C)n2n1`, for which the survival is 60% (inactive).

Regarding `Cc1ccccc1CSc1cn(CC(=O)N2CCCCCC2)c2ccccc12`, the survival is 68% (inactive).

Regarding `COc1ccc(N2CCN(C(=O)CCn3nc(C)c(S(=O)(=O)N4CCCC4)c3C)CC2)cc1`, the survival was 73% (inactive).

As to `CNS(=O)(=O)c1cn(CC(=O)N2CCN(c3ccccc3F)CC2)cc1S(=O)(=O)NC`, the survival was 71% (inactive).

As to `CN1C(=O)c2ccccc2Sc2ccc(NC(=O)NCc3ccccc3Br)cc21`, the survival is 51% (inactive).

`O=C(CCn1c(=O)c2cccn2c2cccnc21)N1CCN(c2cccc(C(F)(F)F)c2)CC1`: the survival is 39% (active).

As to `CCOC(=O)c1c(S(=O)(=O)N2CCCC(C(=O)Nc3cc(C)ccn3)C2)c(C)n(C)c1C` (stereo not drawn), the survival is 83% (inactive).

`COC(=O)c1ccc(NCC(=O)c2ccccc2)cc1`: the survival is 64% (active).

As for `O=C(Cn1cnc2c(cnn2-c2ccccc2)c1=O)c1ccccc1`, the survival is 55% (inactive).

Consider `Cc1ccc(CN(Cc2ccco2)C(=O)c2ccccc2Br)o1`, for which the survival was 47% (inactive).

As for `CN(C)c1cccc(C(=O)Nc2nc3ccc(S(=O)(=O)N4CCCC4)cc3s2)c1`, the survival is 135% (inactive).

Turning to `CCc1ccccc1-n1nnc(-c2nsc(NC(=O)c3ccc(C)c(C)c3)n2)c1C`, the survival is 130% (inactive).

As to `O=C1c2[nH]nc(-c3ccccc3O)c2C(c2cccc(Br)c2)N1Cc1ccncc1` (stereo not drawn), the survival was 85% (inactive).

On to `COc1cc(NC(=O)CSc2ncc3c(n2)-c2ccc(Cl)cc2N(Cc2ccccc2)S3(=O)=O)cc(OC)c1`, for which the survival was 55% (inactive).

In the case of `COc1ccc(CCNC(=O)CCc2c(C)nc3c(c(C)nn3-c3ccccc3)c2C)c(OC)c1`, the survival is 53% (active).

As for `CN1CCN(C(=S)NCC2CCCO2)CC1` (stereo not drawn), the survival was 64% (inactive).

For the compound `CCOC(=O)c1cc(S(=O)(=O)N2CCN(c3ccccc3F)CC2)[nH]n1`, the survival was -5% (active).

Consider `Cc1cccc(C)c1Nc1c(-c2ccsc2)nc2ccc(Cl)cn12`, for which the survival was 80% (inactive).

Consider `CCOc1ccc(NC(=O)Cn2cc(C(=O)c3ccc(CC)cc3)c(=O)c3cc(OC)c(OC)cc32)cc1`, for which the survival is 98% (inactive).

As for `CCn1c(=O)c2cc(C(=O)N(CCN(C)C)Cc3ccccc3)sc2c2ccccc21`, the survival was 77% (inactive).

`COc1ccc(CNC(=O)c2cc(-c3cccc(Cl)c3)on2)cc1`: the survival was 49% (inactive).

Take `CC(NC(=O)CN1C(=O)COc2ccc(S(=O)(=O)N3CCCCCC3)cc21)c1ccccc1` (stereo not drawn): the survival is 68% (inactive).

Take `O=C(NC12CC3CC(CC(C3)C1)C2)c1ccco1`: the survival is 72% (inactive).

Regarding `CCN1CCN(c2ncc3c(n2)CCN(Cc2cc(Br)cs2)C3)CC1`, the survival was 6% (active).

For `Fc1ccc(Nc2c3c(nc4ccccc24)CCC3)cc1`, the survival was 69% (inactive).

For `C=CS(=O)(=O)c1ccc(Oc2ccc(S(=O)(=O)C=C)cc2)cc1`, the survival was 103% (inactive).

Consider `CCc1c(C)nc(SCC(=O)N2CCN(c3ccccc3OC)CC2)[nH]c1=O`, for which the survival is 77% (inactive).

On to `CCOC(=O)c1c(CN(C)C)oc2ccc(O)cc12`, for which the survival is 88% (inactive).

Regarding `CCCCN(C)CCNC(=O)c1ccc2c(=O)n(CCc3ccccc3)c(=O)[nH]c2c1`, the survival is 77% (inactive).

`O=C(c1cccs1)N(Cc1cccnc1)c1nc2c(Cl)cccc2s1`: the survival is 82% (inactive).

For `CCOc1ccccc1NC(=O)Cn1ncc2c([nH]c3ccccc32)c1=O`, the survival is 126% (inactive).

Regarding `COc1ccccc1CNC(=O)Nc1ccc2c(c1)N(C)C(=O)c1ccccc1S2`, the survival is 70% (inactive).

For the compound `CSc1ccc(C(=O)Nc2ccc(-c3nc4ccccc4s3)c(O)c2)cc1`, the survival was 32% (active).

Consider `CCC1(c2csc(Nc3ccccc3C)n2)CCC(=O)O1` (stereo not drawn), for which the survival was 89% (inactive).

Consider `CCc1ccc(CNC(=O)CN2C(=O)c3cccnc3Oc3ccc(C)cc32)cc1`, for which the survival is 72% (inactive).

As for `CCOC(=O)CSc1nnc(CNc2ccc(C)cc2C)n1-c1ccccc1`, the survival is 58% (inactive).

With `COc1ccc2c(c1)c1c(c(=O)n(-c3ccccc3C)c(=O)n1Cc1cccc(C(F)(F)F)c1)n2C`, the survival is 94% (inactive).

With `Cc1ccc(CCNC(=O)CCn2c(=O)c3cccn3c3ccc(F)cc32)cc1`, the survival was 39% (active).

For `Cc1cn(C)c(CC(=O)NCc2ccccc2)c1C(=O)O`, the survival was 85% (inactive).

As to `CCc1ccc(NC(=O)c2oc3c(c2C)-c2[nH]ncc2CC3)cc1`, the survival is 48% (inactive).

Regarding `Cc1c(Cl)cccc1Nc1sc(C(=O)c2ccccc2)c(N)c1S(=O)(=O)c1ccccc1`, the survival is 71% (inactive).

For `COCCN=Cc1c(NCCOC)nc2ccccn2c1=O`, the survival is 103% (inactive).

Take `Cn1c(=N)n(CC(=O)c2ccc(-c3ccccc3)cc2)c2ccccc21`: the survival was 106% (inactive).

As to `Cc1nc(N2CCOCC2)c2c(C(=O)N3CCN(c4cc(Cl)ccc4C)CC3)c(C)oc2n1`, the survival was 46% (active).

Take `CCCCn1c(=N)c(C(=O)NC2CCCCC2)cc2c(=O)n3cccc(C)c3nc21`: the survival was 62% (inactive).

As for `Cc1ccc(Nc2nc3ccc(C)cc3nc2-n2nc(C)cc2C)c(C)c1`, the survival was 81% (inactive).

`Cc1cccc(Oc2ccc(NC(=O)CCC(=O)OCC(=O)c3ccc(Br)cc3)cc2)c1C`: the survival is 68% (inactive).

On to `Cc1cccc(NC(=O)CSc2nc3c([nH]c4ccccc43)c(=O)n2C)c1C`, for which the survival was 80% (inactive).

With `CCc1ccc(-n2c(=O)c3ccccc3n(CC(=O)NCCc3ccc(OC)c(OC)c3)c2=O)cc1`, the survival is 91% (inactive).

For the compound `Cc1nn2c(=O)cc(COC(=O)c3cccs3)nc2s1`, the survival is 89% (inactive).

Consider `COc1ccc(/C=C/C(=O)Nc2ccc(Cl)c(Cl)c2)cc1`, for which the survival was 66% (inactive).

On to `Cc1ccccc1-n1nc(CO)c(C(=O)NCc2cccs2)n1`, for which the survival is 79% (inactive).

`CCc1ccc(NC(=O)CC2C(=O)N(c3ccc(OC)cc3)C(=O)N2Cc2ccc(OC)cc2)cc1` (stereo not drawn): the survival was 100% (inactive).

For the compound `COCCNC(=O)CCCn1c(SCc2ccccc2C)nc2c(sc3ccccc32)c1=O`, the survival was 97% (inactive).

Take `CCOC(=O)c1cnc(SCC(=O)OC)nc1N`: the survival is 95% (inactive).

Consider `COCCNC(=O)Cn1c(=O)n(-c2ccc(C)c(C)c2)c(=O)c2c3c(sc21)CCCCC3`, for which the survival is 86% (inactive).

On to `CCC(=O)Nc1ccc(-c2nc3ccc(NC(=O)CC)cc3[nH]2)cc1`, for which the survival was 66% (inactive).

Regarding `O=C(O)CSc1nc2ccccc2nc1N1CCCCC1`, the survival is 56% (inactive).

`CCOc1ccc(C2c3c(-c4ccccc4O)n[nH]c3C(=O)N2Cc2ccncc2)cc1` (stereo not drawn): the survival was 68% (inactive).

For `Fc1ccc(-c2noc3ncnc(NCC4CCN(Cc5ccc(Cl)cc5)CC4)c23)cc1`, the survival was 72% (inactive).

Turning to `Cc1ccc(Cn2nnc3c(=O)[nH]c(C4CCCN(C(=O)c5ccco5)C4)nc32)cc1` (stereo not drawn), the survival was 91% (inactive).

In the case of `Cc1ccccc1OCCn1c(CCNC(=O)C2CCCCC2)nc2ccccc21`, the survival is 77% (inactive).

For the compound `Cc1ccc2oc(=O)n(CCCOc3ccc(Cl)cc3)c2c1`, the survival was -3% (active).

`COCCCNC(=O)CSc1nc2c(sc3ccccc32)c(=O)n1CCc1ccc(OC)c(OC)c1`: the survival was -4% (active).

In the case of `CCc1cccc(NC(=O)c2ccc(NC(=O)N3CCSc4ncccc43)cc2)c1`, the survival is -1% (active).

As for `Cc1ccc(-c2cc(C(F)F)n3ncc(C(=O)Nc4cn(C)nc4C)c3n2)cc1`, the survival was 89% (inactive).

Take `Cc1cccc(-n2c(-c3ccco3)nc3c(cnn3-c3ccc(F)cc3)c2=O)c1`: the survival was 81% (inactive).

`O=C(NCc1cccc(F)c1)c1ccc2nc(CCc3ccccc3)oc2c1`: the survival is 79% (inactive).

For `COc1ccccc1CNC(=O)CS(=O)(=O)Cc1nc(-c2ccccc2C)oc1C`, the survival was 63% (inactive).

`CCOc1ccc(NC(=O)CSc2nnc3scc(-c4ccccc4)n23)cc1`: the survival was 17% (active).

For `Cc1cc(=O)n2c(C(=O)Nc3ccc(C)c(Cl)c3)c(C(=O)Nc3ccccc3)sc2n1`, the survival is 56% (active).

Turning to `COc1cccc(Nc2ccc3cc(S(=O)(=O)N4CCC(C)CC4)ccc3n2)c1`, the survival is 88% (inactive).

With `CNC(=O)CSc1ncnc2sc3c(c12)CCCC3`, the survival is 80% (inactive).

`COc1ccc(NC(=O)c2ccco2)cc1NC(=O)C(C)Oc1ccc(Cl)cc1Cl` (stereo not drawn): the survival is 28% (active).

In the case of `O=S(=O)(c1ccc(-c2cnc(C3CC3)o2)cc1)N1CCN(c2ccccc2F)CC1`, the survival was 87% (inactive).

With `Cc1cccc(OCCCCn2c(C3CC(=O)N(c4ccccc4Cl)C3)nc3ccccc32)c1` (stereo not drawn), the survival was 10% (active).

In the case of `NC(=O)c1cc(S(=O)(=O)NCC2CCC(C(=O)Nc3cccc(Cl)c3)CC2)cs1` (stereo not drawn), the survival is 76% (inactive).

As for `CCc1ccc(-n2nc(CO)c(C(=O)NCCOC)n2)cc1`, the survival is 56% (inactive).

As to `COc1ccc(NC(=O)c2ccco2)cc1NC(=O)COc1cc(C)ccc1C(C)C`, the survival is 63% (inactive).

Regarding `CN1C(C(=O)c2ccccc2)=C(NC(=O)c2ccccc2Br)c2ccccc2S1(=O)=O`, the survival is 63% (inactive).

Consider `COc1ccc(CCNC(=O)CCc2c(C)nc3cc(-c4ccc(Cl)cc4)nn3c2C)c(OC)c1`, for which the survival is 108% (inactive).

For `CCN1CCc2c(sc(-n3cccc3)c2C(C)NC(=O)Nc2ccc(Br)cc2)C1` (stereo not drawn), the survival is 102% (inactive).

Turning to `CCCCN1CC(c2nc3ccccc3n2CCCCOc2ccc(C)c(C)c2)CC1=O` (stereo not drawn), the survival is 20% (active).

`COc1ccccc1N1CCN(c2nc3ccc(C(=O)c4ccccc4)cc3n3c(C)nnc23)CC1`: the survival was 46% (active).

As to `CCOc1cccc2sc(NC(=O)c3ccc(S(=O)(=O)N4CCCCC4C)cc3)nc12` (stereo not drawn), the survival was 37% (active).

Consider `Cc1nc2ncnn2c(C)c1CCC(=O)N1CCN(c2ccc(F)cc2)CC1`, for which the survival was 89% (inactive).
